A1 inh – inhibitors of the anti-apoptotic protein A1, read as caspase activation. MEF A1-2A-BIM cells, Caspase-Glo 3/7 luminescence, 3 h; percent of clofoctol response, vehicle zero. caspase activation, % (no concentration beside the values). hit rate 0.066% among 330,000;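 active means over half of replicate activation scores above 10%, or exactly half above 10 with the replicate mean above 10; inconclusive means replicate mean below 10 yet half the replicates above 10; inactive means over half of replicates below 10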
aDG glyco up – alpha-DG glycosylation activation | hit rate 0.22% among 360,000 | Pro5-aDG cells, alpha-DG glycosylation AlphaScreen (IIH6); 0% Pro5, 100% B10-LARGE cell signal | activation, % at 10 µM;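 active means activation of at least 8% versus controls, or a plate z-score of at least 8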;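 further: Pro5 are CHO cells carrying HIG-tagged alpha-DG that lacks glycosylation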
ARNT-TACC3 inh – disruptors of human ARNT/TACC3 interaction | AlphaScreen His-ARNT PAS-B/GST-TACC3 binding, luminescence; TACC3 fragment carries E629A point mutation | inhibition, % at 9.99 µM | Q9Y6A5 | hit rate 0.66% among 390,000;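 active means mean inhibition of replicates at least 50% and at least half of replicates each reaching 50%; inconclusive means half or more replicates reach 50% but mean below 50%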;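 further: 0% = complete ARNT plus TACC3 wells and 100% = ARNT alone without TACC3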
SUMO Mot1 rescue – inhibitors of SUMOylation pathway: yeast Mot1-301 growth rescue; S. cerevisiae Mot1-301 growth rescue, ATP luminescence, 38.5C; percent above DMSO median, 100 means doubled; growth rescue, % at 18.8 µM; hit rate 1% among 320,000;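 active means every valid replicate shows activation above 250% relative to neutral control wells; inactive means the rest, any valid replicate at or below 250%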;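 further: OY570 slx delta 5 strain wells were the positive control but not used for scaling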
AI-2 QS mod – modulators of Vibrio harveyi AI-2 quorum sensing system. Vibrio harveyi JMH597 AI-2 luminescence/OD600 ratio, 9 h; active compounds read low; strain lacks LuxN and CqsS sensors; 0 = neutral-control median. hit rate 0.4% among 300,000. activity change, % at 7.5 µM; in the data active means activity change below about -75%, passing the limit was not always enough; inconclusive means no clear call, values can overlap the other calls;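 further: luminescence divided by OD600 gain over 9 h not by final OD600 alone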
Starred values were filed as active, the others as inactive; ? = inconclusive; / = no result given; + = active, no number. The list is not random: actives were taken first. Their share in the collection is about 1.8%.

SMILES	A1 inh	aDG glyco up	ARNT-TACC3 inh	SUMO Mot1 rescue	AI-2 QS mod
CC(C)(C)NC(=O)COc1ccc(CNCCc2ccccc2)cc1	0	0	-1	257	19
O=C(NN=C1CCCCC1)Nc1ccccc1Cl	0	0	-9	13	22
O=C(N/N=C/c1ccc([N+](=O)[O-])o1)c1cc(-c2ccc(-c3ccccc3)cc2)nc2ccccc12	0	0	/	-10	26
Cc1ccccc1C(=O)Nc1cccc(C(=O)N/N=C/c2cc(Cl)cc([N+](=O)[O-])c2O)c1	-1	0	52*	18	-10
CC(=O)c1cccc(NC(=O)CSc2nc3ccccc3c(=O)n2CCCN2CCOCC2)c1	0	0	2	17	/
Cc1ccc(S(=O)(=O)N(C)Cc2ccc(-c3nnco3)cc2)cc1	0	0	1	549	24
CS(=O)(=O)c1sc(C#N)c2c1C(=O)CC(c1ccccc1)C2 (stereo unspecified)	57*	0	26	358	-14
COC(=O)C1=C(C)Nc2nnnn2C1c1ccccc1Cl (stereo unspecified)	0	0	1	339*	15
CC(C)N(C(=O)Cn1c(SCC(=O)NCc2ccc3c(c2)OCO3)nc2ccccc21)C(C)C	1	0	0	307*	16
O=C(CSCc1ccc(Br)cc1)NC1CC1	0	0	1	12	10
C/C(=N\NC(=O)C1COc2ccccc2O1)c1ccccn1 (stereo unspecified)	1	1	64*	23	11
C[C@@H]1CN([C@@H](C)CO)C(=O)c2cc(NC(=O)Nc3cccc4ccccc34)ccc2O[C@@H](C)CCCCO[C@@H]1CN(C)CC1CCCCC1	/	/	1	/	/
COc1cc(N=c2oc3c(C)ncc(CO)c3cc2C(N)=O)cc(OC)c1OC	1	0	35*	/	11
COC(=O)[C@H](CC(C)C)NC(=O)CC[C@H]1O[C@@H](n2cc(C)c(=O)[nH]c2=O)C[C@@H]1O	/	0	/	/	/
O=C(Cc1noc2ccccc12)Nc1ccc(Cl)cc1	-1	0	-7	350	-84*
CNCCCNC(=O)c1ccc(/C=N/O)nc1	1	0	61*	0	26
CSCCC(NS(=O)(=O)c1ccc(C)c(C(=O)O)c1)C(=O)O (stereo unspecified)	1	0	-7	5	29
CCN(CC)Cc1cc(O)c(CN(CC)CC)cc1O	/	0	5	/	21
O=C(CSc1nnc(-c2c[nH]c3ccccc23)o1)NCC1CCCO1 (stereo unspecified)	0	0	-5	285*	/
O=C(NC(c1ccccc1)c1ccccc1)c1cccc(S(=O)(=O)NCc2ccccc2)c1	2	0	+	-7	6
C/C(=N\NC(=O)c1cc(-c2cccs2)nc2ccccc12)c1ccccn1	-1	0	73*	18	40
CCCCN(C(=O)c1cc2ccccc2o1)c1c(N)n(CC(C)C)c(=O)[nH]c1=O	0	0	-61	-4	7
COc1ccc(OC)c(NC(=O)CCNS(=O)(=O)c2cccs2)c1	1	0	-6	16	14
C=CCOc1ccc(CN(C)c2ccc(S(=O)(=O)N3CCN(C)CC3)cc2[N+](=O)[O-])cc1	0	0	5	-26	/
COc1ccc(/C=N/N(CCC(=O)NC(C)(C)C)C2=NS(=O)(=O)c3ccccc32)cc1	-1	0	21	3	-2
SMILES	A1 inh	aDG glyco up	ARNT-TACC3 inh	SUMO Mot1 rescue	AI-2 QS mod
O=C(C[C@H]1CC[C@@H]2[C@H](COC[C@@H](O)CN2S(=O)(=O)c2cccc(Cl)c2)O1)N1CCCCC1	/	/	-11	/	/
COc1ccc(-c2nc(C#N)c(N3CCCCCC3)o2)cc1OC	0	0	27	348*	13
C[C@H]1CN([C@@H](C)CO)C(=O)c2cc(-c3ccncc3)cnc2O[C@H]1CN(C)Cc1ccc(F)cc1	/	/	44*	/	/
COc1ccc(S(=O)(=O)N(C)c2ccc(C(=O)N3CCC(C(N)=O)CC3)cc2)cc1	1	0	-4	-15	10
COc1cccc(CNC(=O)CCS(=O)(=O)c2cccc3nonc23)c1	1	0	-8	286*	24
COc1cccc(NC(=O)COc2ncnc3sc(C)c(C)c23)c1	1	0	21	1	-76*
Cn1nccc1C(=O)N1CCN(c2ncccn2)CC1	-1	0	/	336*	7
O=[N+]([O-])c1cc(CN2CCCC2)c2cccnc2c1O	0	0	77*	-7	/
O=C(CS(=O)(=O)c1ccccc1)Nc1ccc(N2CCOCC2)cc1	0	0	-9	107	-3
CCn1nc(C(=O)OCC(=O)c2c[nH]c3ccccc23)c2ccccc2c1=O	0	2	14	/	21
O=S(=O)(Nc1ccc(Cl)cc1)c1cccc2cccnc12	1	0	38*	0	1
O=S1(=O)CC(N2CCN(Cc3ccccc3F)CC2)CN1Cc1cn(Cc2ccc(Cl)cc2)nn1 (stereo unspecified)	/	0	/	/	/
COc1ccc(OC)c(N)c1	1	0	4	-5	25
Cc1ccc(-n2nnc3c(=O)n(Cc4cccc(C)c4)cnc32)cc1	-1	0	-1	405*	-1
O=C(Nc1cccs1)Nc1ccccc1Br	-5	0	/	-2	12
C[C@@H]1CN([C@H](C)CO)C(=O)c2cc(C3=CCCCC3)cnc2O[C@H]1CN(C)C(=O)Cc1cccnc1	/	/	+	/	/
CN(C)CCN(C(=O)c1ccc2c(c1)OCCO2)c1nc2ccc(Cl)cc2s1	0	0	46*	1	-7
Cc1cc(S(=O)(=O)c2ccc([N+](=O)[O-])cn2)ccc1Br	0	0	-1	379*	30
CCN(CC)C(=O)c1sc2nc(-c3ccccn3)[nH]c(=O)c2c1C	1	0	61*	-15	17
COc1ccc2c(C)c(CC(=O)N3C[C@H]4C[C@@H](C3)c3cccc(=O)n3C4)c(=O)oc2c1OC	0	0	0	244	11
COc1cccc(NC(=O)CSc2nnc(Cn3cnc([N+](=O)[O-])n3)n2C)c1	0	0	-2	2	27
